# PubChem BioAssay AID372 (MTDP, 2006)
# The campaign covered roughly 100,000 compounds. About 770 (0.77%) were called active. Rule as the data show it: active = inhibition above about 50%; inactive = the rest. The full list was thinned out, with actives kept by preference.
# Biological target: Gag-Pol polyprotein (Human immunodeficiency virus type 1 group M subtype B (isolate HXB2)) (UniProt P04585)
# Assay: RNase H inhibition, HIV 1 Gag Pol polyprotein, FRET biochemical assay, screening (AID 372)
# Conditions: HIV-1 RT RNase H, FRET RNA/DNA substrate fluorescence; at 10 µM; stronger effect = higher value
row,SMILES,inhibition
1,CCOC(=O)C1=C(C)N=c2s/c(=C\c3ccc(-c4cc(C)c(C)c([N+](=O)[O-])c4)o3)c(=O)n2C1c1ccc2c(c1)OCO2 (stereo not drawn),50% (active)
2,CC1=C(C(=O)Nc2ccc(C)c(Cl)c2)C(c2cccc([N+](=O)[O-])c2)NC(=O)N1 (stereo not drawn),6% (inactive)
3,Cc1ccc(-n2nc3cc(C)c(NC(=O)c4cc(Cl)ccc4Cl)cc3n2)cc1,5% (inactive)
4,Brc1ccccc1OCCCCCn1ccnc1,5% (inactive)
5,COC(=O)C1=C(C(=O)OC)SC(=C2C(=S)C(C)(C)Nc3ccc(C)cc32)S1,28% (inactive)
6,CCOC(=O)C1=C(C)N=c2s/c(=C\c3ccc(OCc4cccc5ccccc45)c(OCC)c3)c(=O)n2C1c1ccc(OC)c(OC)c1 (stereo not drawn),0% (inactive)
7,Cc1ccc(S(=O)(=O)Oc2cccc(/C=C3\SC(=S)NC3=O)c2)cc1,53% (active)
8,O=C(/C=C/c1ccc(Cl)cc1)NC(=S)Nc1ccc(NC(=O)c2cccs2)cc1,24% (inactive)
9,Clc1cccc(NCc2ccncc2)c1,2% (inactive)
10,CCOC(=O)c1c(NC(=O)c2cc(-c3ccccc3)nc3ccccc23)sc(C(N)=O)c1C,24% (inactive)
11,O=C(Nc1ccc2nn(-c3cccc([N+](=O)[O-])c3)nc2c1)c1ccccc1,22% (inactive)
12,O=c1c(-c2ccccc2Cl)coc2c(O)c(O)ccc12,55% (active)
13,C=CCn1c(CSc2nc3ccccc3s2)n[nH]c1=S,0% (inactive)
14,COc1cc(/C=C2\SC(=S)N(NC(=O)c3ccc(Br)cc3)C2=O)ccc1O,23% (inactive)
15,CCOC(=O)C1=C(C)N=c2s/c(=C\c3ccc(-c4ccc(C)c([N+](=O)[O-])c4)o3)c(=O)n2C1c1ccc2c(c1)OCO2 (stereo not drawn),8% (inactive)
16,Cc1ccc2nc(-c3ccc(NC(=O)c4cccc(F)c4)cc3)sc2c1,43% (inactive)
17,O=C(N/N=C/c1cc([N+](=O)[O-])ccc1Cl)c1ccc(O)cc1,10% (inactive)
18,COc1cccc(OCCCCOc2ccc(Cl)cc2C)c1,29% (inactive)
19,COc1ccc(NC(=O)C(=O)NCc2ccccn2)cc1,8% (inactive)
20,O=C(COc1ccccc1)Nc1ccc2oc(-c3ccc(Cl)cc3)nc2c1,49% (inactive)
21,O=C(O)C1C2CC=CC2c2cc(Oc3ccccc3)cc3c2N1CC1CC=CC31 (stereo not drawn),40% (inactive)

row,SMILES,inhibition
1,Cc1cc(Br)c(-c2ccc(/C=C3/NC(=S)NC3=O)o2)cc1C,24% (inactive)
2,COc1ccc(C2=CC(=O)c3ccccc3C2=O)cc1,40% (inactive)
3,CC1=NN(c2ccc(S(N)(=O)=O)cc2)C(=O)/C1=C\c1ccc(-c2ccc(C)c(Cl)c2)o1,53% (active)
4,COc1ccc(/C=C2\C(=O)NC(=O)N(c3ccccc3)C2=O)cc1I,39% (inactive)
5,Cc1ccc(N2C(=O)NC(=O)/C(=C/c3ccc(O)c(O)c3)C2=O)cc1,33% (inactive)
6,C=CCc1cccc2cc(C(=O)Nc3ccc(C)c(Cl)c3)c(=O)oc12,0% (inactive)
7,Cc1c(N2C(=O)S/C(=C\c3cccc([N+](=O)[O-])c3)C2=O)c(=O)n(-c2ccccc2)n1C,59% (active)
8,COc1ccc(-n2nc3ccc(NC(=O)c4ccc(C)c(C)c4)cc3n2)cc1,8% (inactive)
9,Cc1ccc(C(=O)/C=C/c2ccc(OCc3ccccc3)cc2)cc1,4% (inactive)
10,N=C1S/C(=C\c2ccc(-c3ccccc3F)o2)C(=O)N1c1ccc2c(c1)OCO2,30% (inactive)
11,O=S(=O)(c1cc(Cl)ccc1Cl)n1ccnc1,0% (inactive)
12,COc1cc(/C=C/C(=O)c2c(-c3ccccc3)c3cc(Cl)ccc3[nH]c2=O)cc(OC)c1OC,3% (inactive)
13,O=C(Nc1ccc(-c2cnc(-c3ccc(NC(=O)c4ccccc4)cc3)nc2)cc1)c1ccccc1,0% (inactive)
14,Cc1ccc(-c2oc3ccccc3c(=O)c2O)cc1,3% (inactive)
15,C=CCOC(=O)C1=C(C)N(CC)C(=O)NC1c1ccc(Br)cc1 (stereo not drawn),4% (inactive)
16,O=C(COc1ccc([N+](=O)[O-])cc1)Nc1ccc2oc(-c3ccccc3F)nc2c1,49% (inactive)
17,CC(=O)Oc1ccc(C(=O)Nc2cccc([N+](=O)[O-])c2C)cc1,6% (inactive)
18,Cc1ccc(C(=O)Nc2ccc(Nc3ccccc3)cc2)cc1[N+](=O)[O-],15% (inactive)
19,Cc1cc(C)c(OCCCCN2CCC(C)CC2)c(C)c1,10% (inactive)
20,COc1ccc2oc(=O)c(-c3csc(Nc4ccc(Cl)cc4)n3)cc2c1,57% (active)
21,Cc1cccc(-n2c(C)cc(/C=N/NC(N)=S)c2C)c1,56% (active)

row,SMILES,inhibition
1,Cc1cc([N+](=O)[O-])ccc1-c1ccc(/C=C2/C(=O)NC(=O)N(c3ccccc3)C2=O)o1,17% (inactive)
2,CC(=O)C1=C(O)C(=O)N(Cc2ccccc2)C1c1ccc([N+](=O)[O-])cc1 (stereo not drawn),12% (inactive)
3,O=C(CSc1ccccc1)N/N=C/c1ccccc1O,7% (inactive)
4,COCCOC(=O)C1=C(C)NC(=O)NC1c1ccc(C)s1 (stereo not drawn),8% (inactive)
5,Cn1c(O)c(N=NC(=O)C2COc3cc4ccccc4cc3O2)c2ccccc21 (stereo not drawn),50% (active)
6,O=[N+]([O-])c1cc(C=Nn2c(-c3ccc(Cl)cc3Cl)n[nH]c2=S)ccc1Cl,37% (inactive)
7,Cc1ccc(S(=O)(=O)Nc2cc(C)c(O)c(S(=O)(=O)c3ccc(C)cc3)c2)cc1,18% (inactive)
8,CCCCOc1ccc(NC(=O)/C=C/c2ccc(OC)c(OC)c2)cc1,3% (inactive)
9,CCCOc1ccc(C(=O)NCc2ccccc2)cc1,6% (inactive)
10,O=C(/C=C/c1ccccc1Cl)c1c(-c2ccccc2)c2cc(Cl)ccc2[nH]c1=O,35% (inactive)
11,O=C(Nc1nnc(Cc2ccc(Cl)cc2)s1)Nc1ccc(Cl)cc1Cl,37% (inactive)
12,CCOC(=O)C1=C(O)/C(=C/c2ccc(O)c(OCC)c2)SC1=Nc1ccccc1,20% (inactive)
13,Cc1sc(NC(=O)C2C3C=CC(C3)C2C(=O)O)c(C(N)=O)c1C (stereo not drawn),6% (inactive)
14,CCCCNCCCOc1cc(Cl)ccc1Cl,57% (active)
15,Cc1nnc(N/N=C/c2ccc(C(=O)O)cc2)[nH]c1=O,10% (inactive)
16,COc1ccc(C(=O)N/C(=C\c2cc(OC)c(OC)cc2[N+](=O)[O-])C(=O)Nc2ccc(C)cc2C)cc1,18% (inactive)
17,COc1ccc(O)c(CN2CCCCC2)c1,4% (inactive)
18,COc1ccc(OC)c(NC(=O)c2ccc(N(C)S(=O)(=O)c3ccccc3)cc2)c1,13% (inactive)
19,CC(Oc1ccc(Br)cc1)C(=O)N/N=C/c1ccc(N(C)C)cc1 (stereo not drawn),8% (inactive)
20,O=C(N/N=C/c1cc([N+](=O)[O-])ccc1O)c1ccc(O)c(O)c1,35% (inactive)
21,O=[N+]([O-])c1ccc(N/N=C/c2ccc(O)c(O)c2)cc1,57% (active)
